# Screening data from PubChem.
# INS promoter inh = TRM-6 insulin promoter activity inhibition. AID 1273. inhibition, % at 2 µM. TRM-6 cells (human fetal islet line), insulin promoter-eGFP reporter, imaging; reporter expression induced with tamoxifen. 130,000 tested, 0.9% active;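 active means inhibition above the mean plus 3 SD, with well images judged a real hit on visual review, cut at about 60% in these data, passing the limit was not always enough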
# Autophagy mod = modulators of autophagy; MEF GFP-LC3 puncta imaging; test concentration mostly 10 µM; calls only at 10 µM (by protocol); 190,000 tested, 0.98% active; AID 463193;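 active means percentage of spot-positive cells more than 3 SD above its plate mean, without a fluorescence outlier flag or 80% toxicity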;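 further: spot-positive cell cutoff set from DMSO-treated cells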
# Lmaj promast = reduces viability of Leishmania major promastigotes; resazurin fluorescence viability; inhibition, % at 10 µM; 200,000 tested, 9% active; AID 1063; in the data active means inhibition above about 50%;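 further: promastigotes grown with compound for 44 hours at 28 °C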
# Insulin prom up = MIN6 insulin promoter up-regulation; MIN6 insulin promoter-GFP reporter, high-content imaging; active compounds read high; z-score at 5 µM; 190,000 tested, 0.3% active;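 active means z-score above 3 at 5 µM with at least 500 cells counted in the well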
# WT yeast gro inh = growth inhibition of WT yeast, mitochondrial fusion screen. mitochondrial fusion phenotypic screen, WT strain. inhibition, % at 10 µM. 190,000 tested, 2.1% active; in the data active means inhibition above about 58%; tested in S. cerevisiae
# Numbers without * were called inactive; i = inactive; x = no result given; + = active, no number. Most compounds without a hit are left out; they make up all but 11% or so of the library.
SMILES,INS promoter inh,Autophagy mod,Lmaj promast,Insulin prom up,WT yeast gro inh
CC(=O)Nc1ccc(S(=O)(=O)N2CCN(c3cc4c(cc3[N+](=O)[O-])n(C)c(=O)n4C)CC2)cc1,x,i,-1.8,-0.7,-14.5
Cn1c(CCNC(=O)c2ccccc2F)nnc1SCc1nc2ccccc2c(=O)[nH]1,5.7,i,-4.8,-0.79,0.2
CNc1nc(Nc2ccc(Br)cc2)nc(N)c1[N+](=O)[O-],12.0,i,50.3*,0.73,9.8
CN(C)CCCN(C(=O)CCc1ccccc1)c1nc2ccc(Cl)cc2s1,x,i,87.5*,-0.89,91.3
CCOc1cc2c3c(c1)C1(Nc4ccccc4S1)C(=O)N3C(C)(C)CC2C (centres undefined),21.4,i,16.6,-0.54,45.5
COc1ccc(C(=O)COC(=O)C2CCCN2C(=O)C23CC4CC(CC(C4)C2)C3)cc1 (centres undefined),-22.2,i,55.2*,-0.04,-5.5
Cc1ccc(C)c(N(CC(=O)Nc2cc(Cl)ccc2Oc2ccccc2)S(C)(=O)=O)c1,-17.9,i,51.5*,x,21.2
CS(=O)(=O)N(CC(=O)Nc1ccc2c(c1)OCO2)Cc1ccc(Cl)cc1,-37.5,i,21.2,0.1,6.6
C=CCOc1ccc(Br)cc1/C=N/O,-18.8,i,5.9,x,4.4
CN(Cc1ccccc1)S(=O)(=O)c1cccc(C(=O)O)c1,0.0,i,-5.2,-0.52,-5.5
Cc1c(C(=O)N2CCC(Cc3ccccc3)CC2)sc2ncnc(N3CCC(C)CC3)c12,-42.9,i,6.9,-0.84,30.6
CC1(C)CC2CC(C)(CN2/C=C2/CCCCC2=O)C1 (centres undefined),x,x,x,0.22,x
COc1cccc(C(=O)C2CCCN(Cc3ccc(OC)c(Cn4cncn4)c3)C2)c1 (centres undefined),x,x,x,-0.96,x
COc1ccc(CCC(=O)NCCCNC(=O)CCc2ccc(OC)cc2)cc1,2.8,i,44.0,0.14,0.8
Cc1nc(SCCOc2ccccc2F)[nH]c(=O)c1Cc1ccccc1,0.0,i,0.9,0.3,0.4
CC(C)n1c(SCC(=O)N2c3ccccc3Sc3ccccc32)nc2c1c(=O)n(C)c(=O)n2C,x,i,59.7*,-0.2,12.7
Cc1nnc(NC(=O)c2ccc(S(=O)(=O)N(C)Cc3ccccc3)cc2)o1,29.0,i,77.2*,0.51,41.1
Cc1cc(=O)oc2cc(OCC(=O)OCC(=O)NC3CC3)ccc12,x,i,0.9,3.8*,13.5
COCCN1C=C(C(=O)OC)C(c2cc(Br)c(OC)c(OC)c2)C(C(=O)OC)=C1,-69.2,i,99.9*,1.44,1.9
CCCCNC(=S)NC(C)(C)CO,x,i,-9.1,-0.21,-15.0
CCOc1ccc(S(=O)(=O)N/N=C(\C)c2ccc(OC)cc2OC)cc1,44.4,i,5.2,0.7,-1.7
c1ccc(-c2noc(CN3CCN(C(c4ccccc4)c4ccccc4)CC3)n2)cc1,-14.3,i,3.8,0.05,74.8*
COc1ccc(C(=O)NCC(=O)N/N=C/C(C)=C/c2ccco2)cc1OC,25.0,i,-2.0,-0.86,0.8
NCCCNC(=O)c1ccc(/C=N/O)nc1,11.8,i,0.5,x,0.7
C=CCn1c(SCc2nc3sc(C(=O)O)c(C)c3c(=O)[nH]2)nnc1-c1ccc(C(C)(C)C)cc1,x,x,x,0.17,x
SMILES,INS promoter inh,Autophagy mod,Lmaj promast,Insulin prom up,WT yeast gro inh
O=C(c1cc2c(s1)CCCC2)N1CCN(Cc2ccc3c(c2)OCO3)CC1,-72.7,i,94.2*,-2.85,37.6
Cc1cc(C)cc(-n2c(C)cc(C(=O)CSc3nnnn3C)c2C)c1,-3.6,i,91.4*,-0.02,-13.2
Cc1ccc(N2CCN(CC(O)COc3cccc(C)c3)CC2)cc1 (centres undefined),x,x,x,-0.05,x
CN(C)CCCN=Cc1c(O)n(Cc2ccccc2)c(=O)c2ccccc12,7.7,i,92.4*,0.41,x
C/C(=N\Nc1nc2c(s1)CCCC2)c1ccc(Cl)cc1,x,i,46.2,-1.44,71.6*
Cc1cccc(Cn2ccc(NC(=O)c3ccc4c(c3)OCO4)n2)c1,-7.1,i,59.8*,-0.4,17.3
C=CCn1c(-c2ccc(C)cc2)nc2ccccc21,-10.7,i,87.3*,-2.65,19.8
Nc1nnc(CCCCCc2nnc(N)s2)s1,x,i,-0.6,0.32,-9.5
COc1ccc(C)cc1NC(=O)CNc1ccccc1CN(C)C1CCCCC1,-21.4,i,43.0,-2.25,7.5
Cn1ccc(C(=O)Nc2ccc(Br)cc2Br)n1,14.3,i,0.4,0.66,8.7
O=C(c1cn(-c2ccccc2)nc1-c1cccs1)N1CCN(c2ccccn2)CC1,-23.7,i,57.4*,-0.22,45.4
OCCC1CN(Cc2cnc(-c3ccccc3)s2)CCN1C1CCCCC1 (centres undefined),x,i,81.1*,-1.01,-7.9
O=S(=O)(NC1CCCCC1Sc1ncccn1)c1ccccc1 (centres undefined),-2.6,i,64.9*,-0.32,-17.1
CN(CCC#N)C(=O)COC(=O)c1ccccc1OCc1ccccc1Cl,x,i,4.0,0.13,-12.5
O=C(NC1CCCC1)C(c1ccncc1)N(Cc1ccccc1)C(=O)c1ccc(-c2ccccc2)[nH]1 (centres undefined),-36.7,i,97.2*,0.12,11.6
O=C(N/N=C\c1ccc([N+](=O)[O-])o1)c1cncc(Br)c1,x,x,x,0.11,x
COc1ccc(C2=NN(C(=O)CCCC(=O)O)C(c3cccs3)C2)cc1OC (centres undefined),x,i,-6.7,-0.4,-21.2
NC(N)=Nc1nc(-c2ccccc2)c2ccccc2n1,27.3,i,98.2*,-0.57,-8.0
COc1cc2c(cc1OC)C(c1cccs1)N(C(=O)C(C)C)CC2 (centres undefined),-25.6,i,73.4*,0.51,17.4
O=C(CCN1C(=O)c2cccc3cccc(c23)C1=O)N1CCN(Cc2ccc3c(c2)OCO3)CC1,x,i,37.2,0.26,23.2
Cn1c(=O)c2c(ncn2CC(COCc2ccc(Cl)cc2)OCc2ccc(Cl)cc2)n(C)c1=O (centres undefined),50.0,i,100.2*,-0.67,21.1
O=C1C2C3C=CC(c4ccccc4)(C2C(=O)N1c1cccc(Cl)c1)C1C(=O)N(c2cccc(Cl)c2)C(=O)C31 (centres undefined),17.2,i,68.0*,-1.38,14.7
CN(C)CCCN(C(=O)c1sc2ccccc2c1Cl)c1nc2ccc(F)cc2s1,10.7,i,71.7*,-0.43,63.5*
CCCN1C(=O)/C(=C\C=C2/C=CN(CC)c3ccccc32)SC1=S,6.2,i,-1.7,-0.02,59.2*
Clc1nc(CN2CCOCC2)nc2sc3c(c12)CCC3,x,i,4.6,-0.38,7.2
c1ccc(CCNc2nc3ccccc3n3nnnc23)cc1,-6.2,+,-8.6,0.88,-1.1
CCOc1ccc(S(=O)(=O)N2CCN(C(=O)c3cc4c(s3)CCCC4)CC2)cc1,16.2,i,77.6*,0.02,62.7*
COc1cccc(NC(=O)Nc2ccc(C(C)(C)C)cc2)c1,x,i,1.3,x,62.7*
COc1ccc2[nH]c(=O)c(CN(C3CCCCC3)C(c3nnnn3Cc3ccco3)C(C)C)cc2c1 (centres undefined),x,i,65.4*,x,2.7
